{"source": "PubChem BioAssay AID1159580", "about": "(chemical genetic matrix, 2015)", "test": "chemical genetic growth profiling, strain panel (AID 1159580);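 note: tested at 20 µM; growth read once vehicle control cultures reached saturation at 30 °C; 1 = growth at the plate median or of vehicle wells; lower values mean less growth of the strain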", "conditions": "growth OD", "note": "Out of some 5,500 compounds screened, about 2,000 (36%) were called active. Roughly 18% stayed inconclusive and do not appear here. The list shows a part of the results. Unmarked numbers belong to inactive results. Cut-off read from the data, not from the text of the source: active = normalized growth mostly below about 0.91 (no sharp cut-off); inconclusive = no clear call, values can overlap the other calls; inactive = mostly above about 0.92.", "data": [{"smiles": "O=C1C=CC(=O)c2c(O)cccc21", "values": [{"measurement": "normalized growth", "setting": "S. cerevisiae deletion strains, locus YJR043C, strain POL32, stronger effect = lower value", "value": 1.01}, {"measurement": "normalized growth", "setting": "S. cerevisiae deletion strains, locus YJR066W, strain TOR1, stronger effect = lower value", "value": 0.894}, {"measurement": "normalized growth", "setting": "S. cerevisiae deletion strains, locus YKL009W, strain mrt4, stronger effect = lower value", "value": 0.934}, {"measurement": "normalized growth", "setting": "S. cerevisiae deletion strains, locus YKL068W, stronger effect = lower value", "value": 0.982}, {"measurement": "normalized growth", "setting": "S. cerevisiae deletion strains, locus YKL085W, strain MDH1 (second series), stronger effect = lower value", "value": 0.97}, {"measurement": "normalized growth", "setting": "S. cerevisiae deletion strains, locus YKL085W, strain MDH1, stronger effect = lower value", "value": 0.97}, {"measurement": "normalized growth", "setting": "S. cerevisiae deletion strains, locus YKL160W, strain elf1, stronger effect = lower value", "value": 1}, {"measurement": "normalized growth", "setting": "S. cerevisiae deletion strains, locus YKL190W, strain CNB1, stronger effect = lower value", "value": 0.986}, {"measurement": "normalized growth", "setting": "S. cerevisiae deletion strains, locus YKR001C, strain vps1, stronger effect = lower value", "value": 0.938}, {"measurement": "normalized growth", "setting": "S. cerevisiae deletion strains, locus YKR026C, strain gcn3, stronger effect = lower value", "value": 0.983}, {"measurement": "normalized growth", "setting": "S. cerevisiae deletion strains, locus YKR091W, strain srl3, stronger effect = lower value", "value": 0.983}, {"measurement": "normalized growth", "setting": "S. cerevisiae deletion strains, locus YLL001W, strain dnm1, stronger effect = lower value", "value": 0.968}, {"measurement": "normalized growth", "setting": "S. cerevisiae deletion strains, locus YLL026W, stronger effect = lower value", "value": 1.01}, {"measurement": "normalized growth", "setting": "S. cerevisiae deletion strains, locus YLL041C, strain sdh2, stronger effect = lower value", "value": 1}, {"measurement": "normalized growth", "setting": "S. cerevisiae deletion strains, locus YLR027C, strain aat2, stronger effect = lower value", "value": 0.984}, {"measurement": "normalized growth", "setting": "S. cerevisiae deletion strains, locus YLR039C, strain RIC1, stronger effect = lower value", "value": 0.699}, {"measurement": "normalized growth", "setting": "S. cerevisiae deletion strains, locus YLR058C, strain SHM2, stronger effect = lower value", "value": 0.947}, {"measurement": "normalized growth", "setting": "S. cerevisiae deletion strains, locus YLR102C, strain apc9, stronger effect = lower value", "value": 0.989}, {"measurement": "normalized growth", "setting": "S. cerevisiae deletion strains, locus YLR113W, strain HOG1, stronger effect = lower value", "value": 0.922}, {"measurement": "normalized growth", "setting": "S. cerevisiae deletion strains, locus YLR221C, strain rsa3, stronger effect = lower value", "value": 0.947}, {"measurement": "normalized growth", "setting": "S. cerevisiae deletion strains, locus YLR258W, strain gsy2, stronger effect = lower value", "value": 0.979}, {"measurement": "normalized growth", "setting": "S. cerevisiae deletion strains, locus YLR262C, strain YPT6 (second series), stronger effect = lower value", "value": "0.727 (active)"}, {"measurement": "normalized growth", "setting": "S. cerevisiae deletion strains, locus YLR262C, strain YPT6, stronger effect = lower value", "value": 0.731}, {"measurement": "normalized growth", "setting": "S. cerevisiae deletion strains, locus YLR268W, strain sec22, stronger effect = lower value", "value": 0.995}, {"measurement": "normalized growth", "setting": "S. cerevisiae deletion strains, locus YLR320W, strain mms22, stronger effect = lower value", "value": "0.851 (active)"}, {"measurement": "normalized growth", "setting": "S. cerevisiae deletion strains, locus YLR330W, strain CHS5, stronger effect = lower value", "value": 1}, {"measurement": "normalized growth", "setting": "S. cerevisiae deletion strains, locus YLR342W, strain FKS1 (second series), stronger effect = lower value", "value": 0.967}, {"measurement": "normalized growth", "setting": "S. cerevisiae deletion strains, locus YLR342W, strain FKS1, stronger effect = lower value", "value": 0.986}, {"measurement": "normalized growth", "setting": "S. cerevisiae deletion strains, locus YLR357W, strain rsc2, stronger effect = lower value", "value": 0.964}, {"measurement": "normalized growth", "setting": "S. cerevisiae deletion strains, locus YLR370C, strain arc18, stronger effect = lower value", "value": 0.979}, {"measurement": "normalized growth", "setting": "S. cerevisiae deletion strains, locus YLR384C, strain iki3, stronger effect = lower value", "value": 0.957}, {"measurement": "normalized growth", "setting": "S. cerevisiae deletion strains, locus YLR418C, strain cdc73, stronger effect = lower value", "value": 0.885}, {"measurement": "normalized growth", "setting": "S. cerevisiae deletion strains, locus YML016C, strain PPZ1, stronger effect = lower value", "value": 0.975}, {"measurement": "normalized growth", "setting": "S. cerevisiae deletion strains, locus YML032C, strain rad52, stronger effect = lower value", "value": 0.915}, {"measurement": "normalized growth", "setting": "S. cerevisiae deletion strains, locus YML120C, strain ndi1, stronger effect = lower value", "value": 0.987}, {"measurement": "normalized growth", "setting": "S. cerevisiae deletion strains, locus YML124C, strain tub3, stronger effect = lower value", "value": 0.993}, {"measurement": "normalized growth", "setting": "S. cerevisiae deletion strains, locus YMR058W, strain fet3, stronger effect = lower value", "value": 0.983}, {"measurement": "normalized growth", "setting": "S. cerevisiae deletion strains, locus YMR078C, strain ctf18, stronger effect = lower value", "value": 0.986}, {"measurement": "normalized growth", "setting": "S. cerevisiae deletion strains, locus YMR125W, strain sto1, stronger effect = lower value", "value": 0.991}, {"measurement": "normalized growth", "setting": "S. cerevisiae deletion strains, locus YMR129W, stronger effect = lower value", "value": 1.03}, {"measurement": "normalized growth", "setting": "S. cerevisiae deletion strains, locus YMR205C, strain PFK2, stronger effect = lower value", "value": 0.91}, {"measurement": "normalized growth", "setting": "S. cerevisiae deletion strains, locus YMR223W, strain ubp8, stronger effect = lower value", "value": 0.966}, {"measurement": "normalized growth", "setting": "S. cerevisiae deletion strains, locus YMR231W, strain pep5, stronger effect = lower value", "value": 0.975}, {"measurement": "normalized growth", "setting": "S. cerevisiae deletion strains, locus YMR307W, strain GAS1, stronger effect = lower value", "value": 0.944}, {"measurement": "normalized growth", "setting": "S. cerevisiae deletion strains, locus YNL067W, strain RPL9B, stronger effect = lower value", "value": 0.979}, {"measurement": "normalized growth", "setting": "S. cerevisiae deletion strains, locus YNL071W, strain lat1, stronger effect = lower value", "value": "0.897 (active)"}, {"measurement": "normalized growth", "setting": "S. cerevisiae deletion strains, locus YNL153C, strain GIM3, stronger effect = lower value", "value": 0.964}, {"measurement": "normalized growth", "setting": "S. cerevisiae deletion strains, locus YNL183C, strain NPR1, stronger effect = lower value", "value": 0.932}, {"measurement": "normalized growth", "setting": "S. cerevisiae deletion strains, locus YNL209W, strain ssb2, stronger effect = lower value", "value": 0.983}, {"measurement": "normalized growth", "setting": "S. cerevisiae deletion strains, locus YNL233W, strain BNI4, stronger effect = lower value", "value": 0.996}, {"measurement": "normalized growth", "setting": "S. cerevisiae deletion strains, locus YNL248C, strain rpa49, stronger effect = lower value", "value": 1.08}, {"measurement": "normalized growth", "setting": "S. cerevisiae deletion strains, locus YNL250W, strain rad50, stronger effect = lower value", "value": 0.987}, {"measurement": "normalized growth", "setting": "S. cerevisiae deletion strains, locus YNL271C, strain bni1, stronger effect = lower value", "value": 0.982}, {"measurement": "normalized growth", "setting": "S. cerevisiae deletion strains, locus YNL298W, strain CLA4, stronger effect = lower value", "value": 0.998}, {"measurement": "normalized growth", "setting": "S. cerevisiae deletion strains, locus YNL307C, strain MCK1, stronger effect = lower value", "value": 0.994}, {"measurement": "normalized growth", "setting": "S. cerevisiae deletion strains, locus YNL322C, strain KRE1 (second series), stronger effect = lower value", "value": 1.01}, {"measurement": "normalized growth", "setting": "S. cerevisiae deletion strains, locus YNR049C, strain mso1, stronger effect = lower value", "value": 0.993}, {"measurement": "normalized growth", "setting": "S. cerevisiae deletion strains, locus YNR052C, strain pop2, stronger effect = lower value", "value": 1.01}, {"measurement": "normalized growth", "setting": "S. cerevisiae deletion strains, locus YOL012C, strain htz1", "value": 1.06}, {"measurement": "normalized growth", "setting": "S. cerevisiae deletion strains, locus YOL147C, strain pex11, stronger effect = lower value", "value": 0.994}, {"measurement": "normalized growth", "setting": "S. cerevisiae deletion strains, locus YOR001W, strain rrp6, stronger effect = lower value", "value": 0.966}, {"measurement": "normalized growth", "setting": "S. cerevisiae deletion strains, locus YOR061W, strain CKA2, stronger effect = lower value", "value": 0.947}, {"measurement": "normalized growth", "setting": "S. cerevisiae deletion strains, locus YOR069W, strain VPS5, stronger effect = lower value", "value": 0.981}, {"measurement": "normalized growth", "setting": "S. cerevisiae deletion strains, locus YOR070C, strain gyp1, stronger effect = lower value", "value": 0.993}, {"measurement": "normalized growth", "setting": "S. cerevisiae deletion strains, locus YOR080W, strain dia2, stronger effect = lower value", "value": 0.971}, {"measurement": "normalized growth", "setting": "S. cerevisiae deletion strains, locus YOR083W, strain WHI5, stronger effect = lower value", "value": 0.99}, {"measurement": "normalized growth", "setting": "S. cerevisiae deletion strains, locus YOR106W, strain vam3, stronger effect = lower value", "value": 0.91}, {"measurement": "normalized growth", "setting": "S. cerevisiae deletion strains, locus YOR136W, strain idh2, stronger effect = lower value", "value": 0.993}, {"measurement": "normalized growth", "setting": "S. cerevisiae deletion strains, locus YOR144C, strain elg1, stronger effect = lower value", "value": 0.988}, {"measurement": "normalized growth", "setting": "S. cerevisiae deletion strains, locus YOR184W, strain ser1, stronger effect = lower value", "value": 0.984}, {"measurement": "normalized growth", "setting": "S. cerevisiae deletion strains, locus YOR231W, strain MKK1, stronger effect = lower value", "value": 0.964}, {"measurement": "normalized growth", "setting": "S. cerevisiae deletion strains, locus YOR265W, strain rbl2, stronger effect = lower value", "value": 0.966}, {"measurement": "normalized growth", "setting": "S. cerevisiae deletion strains, locus YOR270C, strain vph1, stronger effect = lower value", "value": "0.775 (active)"}, {"measurement": "normalized growth", "setting": "S. cerevisiae deletion strains, locus YOR290C, strain snf2, stronger effect = lower value", "value": 0.989}, {"measurement": "normalized growth", "setting": "S. cerevisiae deletion strains, locus YOR316C, strain cot1, stronger effect = lower value", "value": 0.99}, {"measurement": "normalized growth", "setting": "S. cerevisiae deletion strains, locus YPL051W, strain arl3, stronger effect = lower value", "value": 0.97}, {"measurement": "normalized growth", "setting": "S. cerevisiae deletion strains, locus YPL078C, strain atp4, stronger effect = lower value", "value": 0.974}, {"measurement": "normalized growth", "setting": "S. cerevisiae deletion strains, locus YPL106C, strain sse1, stronger effect = lower value", "value": 0.881}, {"measurement": "normalized growth", "setting": "S. cerevisiae deletion strains, locus YPL240C, strain hsp82, stronger effect = lower value", "value": 0.973}, {"measurement": "normalized growth", "setting": "S. cerevisiae deletion strains, locus YPL241C, strain CIN2, stronger effect = lower value", "value": 0.987}, {"measurement": "normalized growth", "setting": "S. cerevisiae deletion strains, locus YPL256C, strain CLN2, stronger effect = lower value", "value": 0.94}, {"measurement": "normalized growth", "setting": "S. cerevisiae deletion strains, locus YPR119W, strain clb2, stronger effect = lower value", "value": 0.992}, {"measurement": "normalized growth", "setting": "S. cerevisiae deletion strains, locus YPR141C, strain kar3, stronger effect = lower value", "value": 0.982}, {"measurement": "normalized growth", "setting": "S. cerevisiae deletion strains, locus YPR163C, strain tif3, stronger effect = lower value", "value": 1.01}, {"measurement": "normalized growth", "setting": "S. cerevisiae deletion strains, locus YPR167C, strain met16, stronger effect = lower value", "value": 1}, {"measurement": "normalized growth", "setting": "S. cerevisiae deletion strains, strain wtn01, stronger effect = lower value", "value": 1.04}, {"measurement": "normalized growth", "setting": "S. cerevisiae strains, strain wild type, stronger effect = lower value", "value": 0.987}]}]}
